Laboratory results published in PubChem BioAssay (Tox21).
Records with an inconclusive call do not appear. The source made the active and inactive calls. Calls come from the whole dose curve; as a rule, active = well fitted curve in the direction sought with a large enough effect in the repeat runs; inconclusive = weak or mixed curves; inactive = no such curve, though single readings can be large; an effect the other way counts as inactive or inconclusive.

Assay: qHTS assay to identify small molecule antagonists of the TGF-beta/Smad signaling pathway - cell viability counter screen (AID 1346824); note: nearly all actives have a fitted effect of over 50% in size
Conditions: SBE-bla HEK293T viability, CellTiter-Glo luminescence; series mostly up to 76.8 µM
Method in brief: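 SBE-bla HEK 293T cells, incubated overnight, then compound plus 0.25 ng/mL TGF-beta1 (stock added) for 5 hr at 37 C. Viability was read in the same wells by CellTiter-Glo luminescence after 30 min at room temperature.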
For `COc1cc(CNC(=O)CCCC/C=C/C(C)C)ccc1O`, the outcome was “inactive”.
In the case of `O=C(O)c1ccccc1-n1cc(C(=O)O)c(=O)c2cc(Nc3c(F)cc(F)cc3Cl)c(Cl)cc21`, the outcome is reported as “inactive”.
For `O=C(Nc1ccccc1)c1cc([N+](=O)[O-])ccc1Cl`, the outcome was “inactive”.
For `C[C@H]1C[C@H]2[C@@H]3CCC4=CC(=O)C=C[C@]4(C)[C@@]3(F)[C@@H](O)C[C@]2(C)[C@@]1(O)C(=O)COP(=O)(O)O`, the outcome was “inactive”.
With `CC(C)CCCCCOC(=O)CS` the outcome was “inactive”.
With `O=c1[nH][nH]c2ccccc12` the outcome was “inactive”.
For `C=C(C)C(=O)OCCCCCCCCCCOC(=O)C(=C)C`, the outcome was “inactive”.
For `Cc1ccc(S(=O)(=O)NC(=O)NC2CCCC2)cc1`, the outcome was “inactive”.
With `O=C(N[C@@H](Cc1ccccc1)[C@@H](O)C(=O)N1C[C@@H](O)[C@@H](O)C1)c1cc2cc(Cl)ccc2[nH]1` the outcome was “inactive”.
In the case of `O=Cc1ccc([N+](=O)[O-])cc1`, the outcome is reported as “inactive”.
In the case of `CCCN(C1CCN(C(=O)C2CCNCC2)CC1)[C@@H]1CCc2ccc(OC)cc2C1`, the outcome is reported as “inactive”.
In the case of `CCCc1ccc(OC)cc1`, the outcome is reported as “inactive”.
In the case of `CCOc1cc(OCC)c(C(C)=O)cc1OCC`, the outcome is reported as “inactive”.
With `O=C(O)c1cc(C(=O)O)c(C(=O)O)cc1C(=O)O` the outcome was “inactive”.
With `Cc1cc(C)c(C)c(O)c1` the outcome was “inactive”.
In the case of `FC(F)(Cl)C(F)(Cl)Cl`, the outcome is reported as “inactive”.
In the case of `CCc1ccc2c(c1)C(=O)c1ccccc1C2=O`, the outcome is reported as “inactive”.
For `Cc1c(-c2cccnc2)c2ccccc2n1CCCCC(=O)O`, the outcome was “inactive”.
In the case of `C=CCCC`, the outcome is reported as “inactive”.
In the case of `CCC(C)C1N=C(C)C(C)S1` (configuration not stated), the outcome is reported as “inactive”.
For `Clc1ccccc1-c1nc(-c2ccncc2)no1`, the outcome was “inactive”.
For `CC(C)CC(C)(C)C`, the outcome was “inactive”.
With `COc1ccc(/C=C/c2cc(OC)cc(=O)o2)cc1` the outcome was “inactive”.
With `C=Cc1ccc(C=C)cc1` the outcome was “inactive”.
For `C(/C=C/C=C/Nc1ccccc1)=Nc1ccccc1`, the outcome was “inactive”.
In the case of `O=C(Nc1ccc2c(c1)Cc1ccccc1-2)C(F)(F)F`, the outcome is reported as “inactive”.
With `O=C(OCCN1CCOCC1)c1cccnc1Nc1cccc(C(F)(F)F)c1` the outcome was “inactive”.
For `C1=COCCC1`, the outcome was “inactive”.
For `Clc1cc(Cl)c2c(c1)N=C1CCCCCN1C2`, the outcome was “inactive”.
For `CC(=O)S[C@H](C(=O)N[C@H]1Cc2ccccc2[C@H]2CCC[C@@H](C(=O)O)N2C1=O)C(C)C`, the outcome was “inactive”.
With `CCCCCCOC(=O)c1ccccc1` the outcome was “inactive”.
In the case of `O=S(=O)(O)c1cc(Cl)c(Cl)cc1Cl`, the outcome is reported as “inactive”.
For `O=C1c2ccccc2C(=O)c2c1ccc(O)c2O`, the outcome was “inactive”.

Assay: qHTS assay to identify small molecule agonists of the TGF-beta/Smad signaling pathway - cell viability counter screen (AID 1346829); note: top concentration of the series differs between compounds; nearly all actives have a fitted effect of over 45% in size
Conditions: SBE-bla HEK293T viability, CellTiter-Glo luminescence, 5 h; series mostly up to 76.8 µM
Method in brief: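 In parallel with the Smad reporter read, viability of HEK 293T cells stably carrying SBE-bla is quantified by ATP luminescence following 5 hr compound treatment.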
With `COc1cc(CNC(=O)CCCC/C=C/C(C)C)ccc1O` the outcome was “inactive”.
In the case of `O=C(O)c1ccccc1-n1cc(C(=O)O)c(=O)c2cc(Nc3c(F)cc(F)cc3Cl)c(Cl)cc21`, the outcome is reported as “inactive”.
For `O=C(Nc1ccccc1)c1cc([N+](=O)[O-])ccc1Cl`, the outcome was “inactive”.
With `C[C@H]1C[C@H]2[C@@H]3CCC4=CC(=O)C=C[C@]4(C)[C@@]3(F)[C@@H](O)C[C@]2(C)[C@@]1(O)C(=O)COP(=O)(O)O` the outcome was “inactive”.
For `CC(C)CCCCCOC(=O)CS`, the outcome was “inactive”.
In the case of `O=c1[nH][nH]c2ccccc12`, the outcome is reported as “inactive”.
In the case of `C=C(C)C(=O)OCCCCCCCCCCOC(=O)C(=C)C`, the outcome is reported as “inactive”.
For `Cc1ccc(S(=O)(=O)NC(=O)NC2CCCC2)cc1`, the outcome was “inactive”.
In the case of `O=C(N[C@@H](Cc1ccccc1)[C@@H](O)C(=O)N1C[C@@H](O)[C@@H](O)C1)c1cc2cc(Cl)ccc2[nH]1`, the outcome is reported as “inactive”.
In the case of `CCCCCCCCOCCCN`, the outcome is reported as “inactive”.
With `O=Cc1ccc([N+](=O)[O-])cc1` the outcome was “inactive”.
For `CC(C)Oc1ccccc1O`, the outcome was “inactive”.
For `CCCN(C1CCN(C(=O)C2CCNCC2)CC1)[C@@H]1CCc2ccc(OC)cc2C1`, the outcome was “inactive”.
For `CCCc1ccc(OC)cc1`, the outcome was “inactive”.
For `CCOc1cc(OCC)c(C(C)=O)cc1OCC`, the outcome was “inactive”.
With `O=C(O)c1cc(C(=O)O)c(C(=O)O)cc1C(=O)O` the outcome was “inactive”.
With `Cc1cc(C)c(C)c(O)c1` the outcome was “inactive”.
With `FC(F)(Cl)C(F)(Cl)Cl` the outcome was “inactive”.
In the case of `CCc1ccc2c(c1)C(=O)c1ccccc1C2=O`, the outcome is reported as “inactive”.
In the case of `Cc1c(-c2cccnc2)c2ccccc2n1CCCCC(=O)O`, the outcome is reported as “inactive”.
For `C=CCCC`, the outcome was “inactive”.
In the case of `CCC(C)C1N=C(C)C(C)S1` (configuration not stated), the outcome is reported as “inactive”.
In the case of `CCCCCCC/C=C/C=O`, the outcome is reported as “inactive”.
In the case of `Clc1ccccc1-c1nc(-c2ccncc2)no1`, the outcome is reported as “inactive”.
With `C=CC(=O)NC(C)(C)C` the outcome was “inactive”.
With `CC(C)CC(C)(C)C` the outcome was “inactive”.
For `COc1ccc(/C=C/c2cc(OC)cc(=O)o2)cc1`, the outcome was “inactive”.
With `C=Cc1ccc(C=C)cc1` the outcome was “inactive”.
For `C(/C=C/C=C/Nc1ccccc1)=Nc1ccccc1`, the outcome was “inactive”.
In the case of `O=C(Nc1ccc2c(c1)Cc1ccccc1-2)C(F)(F)F`, the outcome is reported as “inactive”.
With `O=C(OCCN1CCOCC1)c1cccnc1Nc1cccc(C(F)(F)F)c1` the outcome was “inactive”.
For `CC[C@H](NC(C)C)[C@H](O)c1ccc(O)c2[nH]c(=O)ccc12`, the outcome was “inactive”.
In the case of `C1=COCCC1`, the outcome is reported as “inactive”.
For `Clc1cc(Cl)c2c(c1)N=C1CCCCCN1C2`, the outcome was “inactive”.
In the case of `COc1ccc(C(=O)c2ccc(C)cc2)c(O)c1`, the outcome is reported as “inactive”.
In the case of `CC(=O)S[C@H](C(=O)N[C@H]1Cc2ccccc2[C@H]2CCC[C@@H](C(=O)O)N2C1=O)C(C)C`, the outcome is reported as “inactive”.
With `CCCCCCOC(=O)c1ccccc1` the outcome was “inactive”.
In the case of `O=S(=O)(O)c1cc(Cl)c(Cl)cc1Cl`, the outcome is reported as “inactive”.
In the case of `O=C1c2ccccc2C(=O)c2c1ccc(O)c2O`, the outcome is reported as “inactive”.
